# Experimental data taken from ChEMBL document CHEMBL1961873, “Compounds: GSK PKIS; Assays: Nanosyn kinase panel” (2012).
# Key:
# [1] = molecular target: Protein kinase C gamma type (Homo sapiens) (UniProt P05129); details: at 1 µM;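 note: each value is an averaged percent inhibition of the enzyme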
# [2] = molecular target: T1, Protein kinase C iota type (Homo sapiens) (UniProt P41743); details: at 0.1 µM
# T1 sequence (whole entry): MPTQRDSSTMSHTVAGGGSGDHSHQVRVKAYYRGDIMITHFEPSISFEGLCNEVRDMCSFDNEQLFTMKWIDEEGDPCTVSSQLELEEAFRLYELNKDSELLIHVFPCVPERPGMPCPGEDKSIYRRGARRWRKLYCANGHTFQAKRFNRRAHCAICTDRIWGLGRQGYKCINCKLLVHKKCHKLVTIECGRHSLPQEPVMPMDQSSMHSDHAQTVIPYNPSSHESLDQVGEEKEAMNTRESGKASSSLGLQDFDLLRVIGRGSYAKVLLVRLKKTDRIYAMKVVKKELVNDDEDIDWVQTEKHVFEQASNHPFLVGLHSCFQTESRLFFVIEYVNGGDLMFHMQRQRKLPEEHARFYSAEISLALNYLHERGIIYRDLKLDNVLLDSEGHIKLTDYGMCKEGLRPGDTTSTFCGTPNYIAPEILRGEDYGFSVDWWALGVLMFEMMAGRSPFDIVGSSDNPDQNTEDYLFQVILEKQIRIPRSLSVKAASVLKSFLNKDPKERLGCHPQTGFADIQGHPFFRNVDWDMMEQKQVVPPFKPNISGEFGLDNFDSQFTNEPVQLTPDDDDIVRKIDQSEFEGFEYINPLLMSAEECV
# [3] = molecular target: T1, Protein kinase C iota type (Homo sapiens); details: at 1 µM
# [4] = molecular target: Protein kinase C theta type (Homo sapiens) (UniProt Q04759); details: at 0.1 µM
# Chain of Protein kinase C theta type (Homo sapiens) (Q04759 whole entry, looked up): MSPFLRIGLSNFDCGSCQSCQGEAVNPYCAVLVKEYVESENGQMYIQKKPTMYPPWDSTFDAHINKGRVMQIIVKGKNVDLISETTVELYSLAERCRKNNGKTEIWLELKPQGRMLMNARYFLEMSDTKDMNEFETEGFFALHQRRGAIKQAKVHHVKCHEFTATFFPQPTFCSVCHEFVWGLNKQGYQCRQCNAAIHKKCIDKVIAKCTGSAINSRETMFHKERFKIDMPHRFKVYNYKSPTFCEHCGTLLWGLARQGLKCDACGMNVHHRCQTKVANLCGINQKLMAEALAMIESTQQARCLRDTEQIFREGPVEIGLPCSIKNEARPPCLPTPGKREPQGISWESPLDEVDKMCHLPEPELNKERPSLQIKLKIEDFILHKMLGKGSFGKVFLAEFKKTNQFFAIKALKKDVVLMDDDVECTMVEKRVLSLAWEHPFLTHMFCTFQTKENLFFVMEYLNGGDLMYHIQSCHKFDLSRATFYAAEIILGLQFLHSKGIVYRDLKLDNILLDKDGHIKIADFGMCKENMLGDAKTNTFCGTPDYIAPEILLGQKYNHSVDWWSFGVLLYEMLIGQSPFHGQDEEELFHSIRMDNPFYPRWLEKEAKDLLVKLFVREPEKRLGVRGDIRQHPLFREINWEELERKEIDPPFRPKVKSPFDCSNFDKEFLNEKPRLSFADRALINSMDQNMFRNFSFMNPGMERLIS
# [5] = molecular target: Protein kinase C theta type (Homo sapiens) (UniProt Q04759); details: at 1 µM
# [6] = molecular target: Protein kinase C beta type (Homo sapiens) (UniProt P05771); details: at 0.1 µM
# Chain of Protein kinase C beta type (Homo sapiens) (P05771 2-671 limits assumed): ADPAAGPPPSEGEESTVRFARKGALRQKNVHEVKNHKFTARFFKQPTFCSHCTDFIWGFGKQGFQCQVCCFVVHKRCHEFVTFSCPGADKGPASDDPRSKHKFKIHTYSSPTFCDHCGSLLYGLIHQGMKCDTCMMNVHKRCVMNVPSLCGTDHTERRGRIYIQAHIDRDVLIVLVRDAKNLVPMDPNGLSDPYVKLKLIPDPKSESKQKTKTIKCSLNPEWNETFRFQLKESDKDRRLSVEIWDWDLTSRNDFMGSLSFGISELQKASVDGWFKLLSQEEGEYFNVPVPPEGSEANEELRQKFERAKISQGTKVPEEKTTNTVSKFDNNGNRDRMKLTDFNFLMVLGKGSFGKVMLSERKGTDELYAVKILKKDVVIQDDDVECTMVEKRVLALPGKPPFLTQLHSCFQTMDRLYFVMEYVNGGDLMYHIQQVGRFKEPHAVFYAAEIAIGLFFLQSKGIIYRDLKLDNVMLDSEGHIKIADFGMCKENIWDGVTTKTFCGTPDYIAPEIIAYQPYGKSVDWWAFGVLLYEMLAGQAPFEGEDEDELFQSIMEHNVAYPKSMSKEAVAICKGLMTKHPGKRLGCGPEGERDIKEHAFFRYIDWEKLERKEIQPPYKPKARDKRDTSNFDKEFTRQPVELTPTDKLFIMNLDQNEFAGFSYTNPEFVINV
# [7] = molecular target: Protein kinase C beta type (Homo sapiens) (UniProt P05771); details: at 1 µM
# [8] = molecular target: T2, Serine/threonine-protein kinase D1 (Homo sapiens) (UniProt Q15139); details: at 0.1 µM
# T2 sequence (whole entry): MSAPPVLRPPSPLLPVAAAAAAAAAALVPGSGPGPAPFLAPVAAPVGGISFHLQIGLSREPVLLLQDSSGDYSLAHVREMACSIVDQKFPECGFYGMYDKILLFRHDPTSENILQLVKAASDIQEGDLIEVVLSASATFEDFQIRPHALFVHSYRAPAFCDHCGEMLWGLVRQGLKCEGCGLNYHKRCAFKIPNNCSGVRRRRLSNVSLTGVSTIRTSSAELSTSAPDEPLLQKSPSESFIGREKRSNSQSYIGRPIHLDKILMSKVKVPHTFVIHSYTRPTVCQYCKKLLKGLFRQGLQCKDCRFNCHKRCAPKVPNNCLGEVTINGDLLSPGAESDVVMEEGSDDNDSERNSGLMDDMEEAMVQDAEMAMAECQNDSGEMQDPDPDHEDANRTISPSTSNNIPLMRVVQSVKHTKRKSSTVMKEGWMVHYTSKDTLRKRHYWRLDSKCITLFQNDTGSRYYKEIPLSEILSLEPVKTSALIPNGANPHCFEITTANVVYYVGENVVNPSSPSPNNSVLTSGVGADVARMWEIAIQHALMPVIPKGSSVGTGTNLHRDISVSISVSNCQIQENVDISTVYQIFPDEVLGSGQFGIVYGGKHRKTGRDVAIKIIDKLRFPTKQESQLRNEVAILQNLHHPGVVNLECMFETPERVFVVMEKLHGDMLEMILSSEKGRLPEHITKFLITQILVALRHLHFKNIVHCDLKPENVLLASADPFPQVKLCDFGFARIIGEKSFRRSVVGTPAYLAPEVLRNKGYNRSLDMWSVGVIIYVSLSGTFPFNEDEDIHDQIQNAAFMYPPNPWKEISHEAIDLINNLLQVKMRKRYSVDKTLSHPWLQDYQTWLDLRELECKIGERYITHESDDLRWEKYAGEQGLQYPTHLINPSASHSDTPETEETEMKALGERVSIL
# [9] = molecular target: T2, Serine/threonine-protein kinase D1 (Homo sapiens); details: at 1 µM
# [10] = molecular target: T3, Serine/threonine-protein kinase D2 (Homo sapiens) (UniProt Q9BZL6); details: at 0.1 µM
# T3 sequence (whole entry): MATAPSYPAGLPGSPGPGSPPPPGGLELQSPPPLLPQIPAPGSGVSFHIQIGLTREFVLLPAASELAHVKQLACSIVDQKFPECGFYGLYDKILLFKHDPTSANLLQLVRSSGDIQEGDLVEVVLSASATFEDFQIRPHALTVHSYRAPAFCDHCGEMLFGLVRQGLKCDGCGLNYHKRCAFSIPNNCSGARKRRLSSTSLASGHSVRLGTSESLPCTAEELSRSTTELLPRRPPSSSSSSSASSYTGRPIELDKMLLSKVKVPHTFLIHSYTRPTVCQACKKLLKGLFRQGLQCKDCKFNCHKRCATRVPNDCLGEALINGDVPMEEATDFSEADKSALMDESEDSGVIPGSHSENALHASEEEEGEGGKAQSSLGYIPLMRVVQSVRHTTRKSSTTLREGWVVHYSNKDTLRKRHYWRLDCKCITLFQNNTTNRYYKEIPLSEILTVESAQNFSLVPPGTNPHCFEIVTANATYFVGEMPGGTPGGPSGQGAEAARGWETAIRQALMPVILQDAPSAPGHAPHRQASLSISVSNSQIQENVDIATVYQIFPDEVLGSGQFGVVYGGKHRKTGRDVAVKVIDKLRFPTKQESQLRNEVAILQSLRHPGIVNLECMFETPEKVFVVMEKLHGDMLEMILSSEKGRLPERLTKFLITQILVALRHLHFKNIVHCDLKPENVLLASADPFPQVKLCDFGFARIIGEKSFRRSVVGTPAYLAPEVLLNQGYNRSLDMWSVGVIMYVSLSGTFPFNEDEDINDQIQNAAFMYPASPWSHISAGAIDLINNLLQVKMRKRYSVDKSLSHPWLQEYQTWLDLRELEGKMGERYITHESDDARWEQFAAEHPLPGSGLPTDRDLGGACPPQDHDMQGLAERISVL
# [11] = molecular target: T3, Serine/threonine-protein kinase D2 (Homo sapiens); details: at 1 µM
# [12] = molecular target: T4, Serine/threonine-protein kinase D3 (Homo sapiens) (UniProt O94806); details: at 0.1 µM
# T4 sequence (whole entry): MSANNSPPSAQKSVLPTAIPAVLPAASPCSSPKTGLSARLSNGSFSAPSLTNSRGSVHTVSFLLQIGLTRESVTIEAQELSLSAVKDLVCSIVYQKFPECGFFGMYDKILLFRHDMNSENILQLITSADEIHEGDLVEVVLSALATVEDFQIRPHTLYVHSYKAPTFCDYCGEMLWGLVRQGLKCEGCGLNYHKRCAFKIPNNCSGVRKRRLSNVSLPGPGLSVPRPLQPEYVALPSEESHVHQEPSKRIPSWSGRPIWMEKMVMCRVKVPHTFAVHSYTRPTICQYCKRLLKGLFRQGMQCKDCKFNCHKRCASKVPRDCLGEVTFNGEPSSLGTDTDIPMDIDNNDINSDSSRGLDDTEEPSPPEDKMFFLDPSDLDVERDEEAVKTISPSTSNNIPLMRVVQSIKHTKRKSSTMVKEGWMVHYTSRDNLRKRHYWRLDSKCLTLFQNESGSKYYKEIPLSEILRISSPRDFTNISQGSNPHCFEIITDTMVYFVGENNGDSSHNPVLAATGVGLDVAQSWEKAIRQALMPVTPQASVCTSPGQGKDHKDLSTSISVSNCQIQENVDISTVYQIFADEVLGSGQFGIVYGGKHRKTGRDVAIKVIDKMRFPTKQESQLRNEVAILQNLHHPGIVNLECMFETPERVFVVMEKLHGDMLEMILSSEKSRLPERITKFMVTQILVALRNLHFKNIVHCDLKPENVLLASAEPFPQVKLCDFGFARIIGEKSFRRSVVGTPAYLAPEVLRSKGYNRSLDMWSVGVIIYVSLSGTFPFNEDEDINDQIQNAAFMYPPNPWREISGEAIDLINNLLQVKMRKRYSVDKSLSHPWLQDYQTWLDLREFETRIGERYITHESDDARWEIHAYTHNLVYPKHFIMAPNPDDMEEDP
# [13] = molecular target: T4, Serine/threonine-protein kinase D3 (Homo sapiens); details: at 1 µM
# [14] = molecular target: T5, cGMP-dependent protein kinase 1 (Homo sapiens) (UniProt Q13976); details: at 0.1 µM
# T5 sequence (whole entry): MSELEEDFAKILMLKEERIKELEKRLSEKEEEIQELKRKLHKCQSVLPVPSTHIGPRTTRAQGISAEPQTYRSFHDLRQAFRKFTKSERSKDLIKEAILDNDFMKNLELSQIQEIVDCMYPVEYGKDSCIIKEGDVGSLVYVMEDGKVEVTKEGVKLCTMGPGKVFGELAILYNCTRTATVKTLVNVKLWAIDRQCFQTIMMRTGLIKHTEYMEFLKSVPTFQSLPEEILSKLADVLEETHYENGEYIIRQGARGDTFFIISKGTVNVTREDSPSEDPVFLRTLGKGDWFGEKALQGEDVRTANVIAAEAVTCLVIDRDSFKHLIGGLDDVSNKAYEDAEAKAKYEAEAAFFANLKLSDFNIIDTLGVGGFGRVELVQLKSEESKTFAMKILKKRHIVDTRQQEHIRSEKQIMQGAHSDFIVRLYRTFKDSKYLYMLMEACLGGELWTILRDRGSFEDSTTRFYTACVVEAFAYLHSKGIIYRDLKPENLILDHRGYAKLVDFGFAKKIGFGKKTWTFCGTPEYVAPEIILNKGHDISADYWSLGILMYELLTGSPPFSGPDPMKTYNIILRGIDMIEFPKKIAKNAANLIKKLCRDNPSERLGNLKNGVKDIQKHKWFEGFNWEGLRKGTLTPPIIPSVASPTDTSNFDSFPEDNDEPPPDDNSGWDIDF
# [15] = molecular target: T5, cGMP-dependent protein kinase 1 (Homo sapiens); details: at 1 µM
# [16] = molecular target: T6, cGMP-dependent protein kinase 2 (Homo sapiens) (UniProt Q13237); details: at 0.1 µM
# T6 sequence (whole entry): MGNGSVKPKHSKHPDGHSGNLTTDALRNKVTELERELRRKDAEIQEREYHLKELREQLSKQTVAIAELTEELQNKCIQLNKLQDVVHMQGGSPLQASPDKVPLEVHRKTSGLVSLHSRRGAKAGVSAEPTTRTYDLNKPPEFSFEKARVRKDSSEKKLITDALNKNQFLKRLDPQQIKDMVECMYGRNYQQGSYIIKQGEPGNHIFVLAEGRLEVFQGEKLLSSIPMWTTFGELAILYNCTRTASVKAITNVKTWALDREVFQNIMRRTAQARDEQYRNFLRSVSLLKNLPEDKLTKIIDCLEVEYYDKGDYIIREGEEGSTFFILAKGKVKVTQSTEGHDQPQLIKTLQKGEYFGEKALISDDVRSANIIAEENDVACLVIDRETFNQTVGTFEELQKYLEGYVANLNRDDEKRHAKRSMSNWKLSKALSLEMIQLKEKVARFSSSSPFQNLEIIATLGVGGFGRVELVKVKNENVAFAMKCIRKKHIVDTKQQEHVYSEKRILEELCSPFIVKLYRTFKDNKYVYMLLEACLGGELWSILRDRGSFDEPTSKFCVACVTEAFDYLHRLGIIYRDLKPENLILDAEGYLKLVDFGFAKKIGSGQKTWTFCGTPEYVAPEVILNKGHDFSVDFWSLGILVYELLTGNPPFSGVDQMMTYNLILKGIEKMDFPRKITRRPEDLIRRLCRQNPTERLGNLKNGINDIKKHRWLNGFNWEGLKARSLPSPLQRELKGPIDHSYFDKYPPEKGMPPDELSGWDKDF
# [17] = molecular target: T6, cGMP-dependent protein kinase 2 (Homo sapiens); details: at 1 µM
# [18] = molecular target: T7, cAMP-dependent protein kinase catalytic subunit PRKX (Homo sapiens) (UniProt P51817); details: at 0.1 µM
# T7 sequence (whole entry): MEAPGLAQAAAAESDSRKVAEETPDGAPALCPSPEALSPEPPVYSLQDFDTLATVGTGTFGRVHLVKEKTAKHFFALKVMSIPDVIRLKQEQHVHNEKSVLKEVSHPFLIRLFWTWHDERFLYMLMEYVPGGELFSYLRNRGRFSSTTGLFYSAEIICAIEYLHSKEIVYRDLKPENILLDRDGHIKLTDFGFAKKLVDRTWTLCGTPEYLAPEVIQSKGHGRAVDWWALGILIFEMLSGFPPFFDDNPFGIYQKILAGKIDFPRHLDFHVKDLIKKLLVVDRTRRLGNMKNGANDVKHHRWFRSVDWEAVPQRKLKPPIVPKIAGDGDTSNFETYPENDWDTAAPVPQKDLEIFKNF
# [19] = molecular target: T7, cAMP-dependent protein kinase catalytic subunit PRKX (Homo sapiens); details: at 1 µM
# [20] = molecular target: Rho-associated protein kinase 1 (Homo sapiens) (UniProt Q13464); details: at 0.1 µM;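 note: values are mean percent inhibition of ROCK1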
# Chain of Rho-associated protein kinase 1 (Homo sapiens) (Q13464 2-1354 limits assumed): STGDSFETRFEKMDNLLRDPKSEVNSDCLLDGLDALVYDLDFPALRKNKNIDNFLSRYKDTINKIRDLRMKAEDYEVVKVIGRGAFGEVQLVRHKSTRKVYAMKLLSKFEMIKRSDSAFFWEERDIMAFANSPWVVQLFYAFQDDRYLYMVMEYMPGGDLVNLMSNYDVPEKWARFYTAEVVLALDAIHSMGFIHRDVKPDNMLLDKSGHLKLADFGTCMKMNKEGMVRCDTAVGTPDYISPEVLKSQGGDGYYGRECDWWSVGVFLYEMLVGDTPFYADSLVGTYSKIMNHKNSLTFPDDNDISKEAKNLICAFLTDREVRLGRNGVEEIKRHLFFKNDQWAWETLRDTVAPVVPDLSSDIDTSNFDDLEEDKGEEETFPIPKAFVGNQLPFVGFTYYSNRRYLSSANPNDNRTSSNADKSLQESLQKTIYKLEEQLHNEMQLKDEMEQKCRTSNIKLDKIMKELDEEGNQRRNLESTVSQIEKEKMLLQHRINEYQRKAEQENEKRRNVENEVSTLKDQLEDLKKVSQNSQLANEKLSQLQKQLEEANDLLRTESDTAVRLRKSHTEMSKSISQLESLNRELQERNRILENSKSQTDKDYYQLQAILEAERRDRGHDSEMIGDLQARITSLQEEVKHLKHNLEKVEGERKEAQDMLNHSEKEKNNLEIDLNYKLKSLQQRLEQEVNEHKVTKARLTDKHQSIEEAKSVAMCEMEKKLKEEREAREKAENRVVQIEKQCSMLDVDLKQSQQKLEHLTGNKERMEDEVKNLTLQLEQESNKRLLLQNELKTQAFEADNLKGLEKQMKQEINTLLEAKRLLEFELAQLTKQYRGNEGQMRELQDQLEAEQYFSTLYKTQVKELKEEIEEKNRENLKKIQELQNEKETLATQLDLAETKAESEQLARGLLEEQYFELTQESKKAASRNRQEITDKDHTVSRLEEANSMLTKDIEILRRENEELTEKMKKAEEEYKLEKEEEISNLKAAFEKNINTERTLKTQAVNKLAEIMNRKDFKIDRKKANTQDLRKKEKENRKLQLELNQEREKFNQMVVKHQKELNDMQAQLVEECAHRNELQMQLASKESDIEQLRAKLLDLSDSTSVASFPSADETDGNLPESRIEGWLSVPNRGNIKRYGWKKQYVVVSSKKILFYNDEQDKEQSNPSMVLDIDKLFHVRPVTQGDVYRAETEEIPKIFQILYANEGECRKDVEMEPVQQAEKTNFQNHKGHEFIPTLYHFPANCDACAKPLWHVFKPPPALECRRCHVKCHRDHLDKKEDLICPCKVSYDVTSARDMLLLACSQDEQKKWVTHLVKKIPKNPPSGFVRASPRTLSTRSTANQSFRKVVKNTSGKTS
smiles,measurement,setting,value
O=C1Nc2ccc(I)cc2C1=Cc1cc(Br)c(O)c(Br)c1,inhibition,[1],2.63%
same,inhibition,[2],0.72%
same,inhibition,[3],1.75%
same,inhibition,[4],1.74%
same,inhibition,[5],2.5%
same,inhibition,[6],0.99%
same,inhibition,[7],1.87%
same,inhibition,[8],3.52%
same,inhibition,[9],4.76%
same,inhibition,[10],2.97%
same,inhibition,[11],1.24%
same,inhibition,[12],3.73%
same,inhibition,[13],3.16%
same,inhibition,[14],3.82%
same,inhibition,[15],5.76%
same,inhibition,[16],2.47%
same,inhibition,[17],6.45%
same,inhibition,[18],0.49%
same,inhibition,[19],2.04%
same,inhibition,[20],2.76%
